About 83,000 compounds went through this panel and 20% of them were active in at least one assay; those are over-represented in the sample as a whole.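 Testing used 96-well plates and a 48-hour single-concentration exposure. Example: -40 means 40% of the starting cells died.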 Values without a mark were called inactive. Activity calls are given as the source filed them. How the source made its calls: active means growth percent below 10; inactive means the rest.
System: MCF7 breast
Assay: NCI-60 one-dose screen, 48 h (100 = growth as untreated, 0 = no growth, -100 = all killed)
Details: 10 µM

Row | SMILES | growth
1 | CC(=O)/C(=C\c1ccc(Cl)cc1)c1ccccc1 | 9.45% (active)
2 | COc1ccc2nc(NC(=O)Nc3c(F)cccc3F)sc2c1 | 95.6%
3 | COc1cc(Cn2c(-c3ccccc3)cc3c2-c2oncc2CC3)cc(OC)c1 | 14.1%
4 | CCC(CCNc1cc(OC)cc2cccnc12)CN1C(=O)c2ccccc2C1=O (configuration not stated) | 31.1%
5 | CCOC(=O)c1sc(NC(=O)c2cc(OC)c(OC)c(OC)c2)nc1C | 87.5%
6 | C#CCNCCN1C(=O)c2ccc3c4c(ccc(c24)C1=O)C(=O)N(CCNCC#C)C3=O | 14.9%
7 | CC(=O)Nc1nc(C)c(C(=O)NNC=O)s1 | 92.4%
8 | CCN(CCCNC(=O)Cc1cc(=O)oc2cc(N(C)C)ccc12)CCNc1ccnc2cc(Cl)ccc12 | 66%
9 | Cc1nc(N)sc1Sc1nc2ccc(Cl)cc2c(=O)n1-c1ccc(Oc2ccccc2)cc1 | 87.4%
10 | COc1ccc(-c2nnc(COc3ccc(NC(=O)Nc4cccc(C(F)(F)F)c4)cc3F)o2)cc1 | 88.7%
11 | Cc1ccc(/C(CS(=O)(=O)c2ccc(C)cc2)=N\O)cc1 | 91.3%
12 | O=[N+]([O-])c1ccc(-c2nc(-c3ccccc3)c(-c3ccccc3)n2-c2ccccc2)cc1 | 19.6%
13 | COc1ccc(NC(=O)CCn2cnc3c(cc(-c4ccccc4)n3-c3ccccc3)c2=O)cc1 | 83.3%
14 | CCCCCCCCCCCC(=O)NCCCN(C)C | 65.7%
15 | COc1ccc(S(=O)(=O)Nc2ccc(OCc3nnc(-c4ccc(Cl)cc4)o3)c(F)c2)cc1 | 42.8%
16 | Fc1ccc(-c2cc(C(Cl)Cl)no2)cc1 | 88.7%
17 | CCCc1c(C)nc2scc(-c3ccc(Cl)cc3)n2c1=O | 95.2%
18 | O=C(O)c1cc(C(F)(F)F)cc(C(F)(F)F)c1 | 101%
19 | CC(=O)Nc1nc(C)c(C(=O)N/N=C/c2cccn2C)s1 | 87.5%

Row | SMILES | growth
20 | CCOc1cc(Br)c(C(C)NC(=O)c2cccc(OC)c2)cc1OCC (configuration not stated) | 64.4%
21 | CCN1CCN(c2ccc(Nc3ncnc4c3nnn4CCc3cc(OC)cc(OC)c3)cc2)CC1 | 85.8%
22 | CC(=O)OC1Oc2ccccc2-c2oc(=O)c(-c3cc(=O)oc4cc(O)ccc34)cc21 (configuration not stated) | 85.5%
23 | Cc1ccc(-c2cc(C(=O)Nc3ccc(S(=O)(=O)N4CCCCC4)cc3)[nH]n2)c(O)c1 | 46.8%
24 | COc1ccc(-c2csc(NC(=O)CO[N+](=O)[O-])n2)cc1 | 92.6%
25 | CCN(CC)CCn1c(=N)n(CC(O)c2ccc(Cl)c(Cl)c2)c2ccccc21 (configuration not stated) | 90%
26 | Cc1cc(Nc2cccc(F)c2)nc(NCc2ccccc2)n1 | 15.1%
27 | CCOC(=O)[C@@H]1[C@H](c2ccccc2)[C@H]([N+](=O)[O-])[C@H](c2cn(-c3ccccc3)nc2C)N1Cc1ccccc1 | 67.6%
28 | COc1ccc(C2C=C(c3ccc(Cl)cc3)N=C3SC=CN32)c(Br)c1 (configuration not stated) | 75.3%
29 | CCCc1ccnc(NS(=O)(=O)c2ccc(N)cc2)n1 | 49.2%
30 | O=C1/C(=C/c2cccs2)CCC/C1=C\c1cccs1 | 21.4%
31 | COc1cc(Nc2ccnc(N3CCN(c4ccnc5cc(Cl)ccc45)CC3)n2)cc(OC)c1 | 0.585% (active)
32 | Clc1ccc(-c2nc(-c3cccs3)cn3ccnc23)cc1 | 19.1%
33 | CCN1CCOC1C(C)C (configuration not stated) | 101%
34 | Cn1cnc([N+](=O)[O-])c1Sc1nnc(-c2ccccc2)c(-c2ccccc2)n1 | 61.9%
35 | O=C(N/N=C\c1cc(Cl)ccc1O)c1ccncc1 | 14.6%
36 | Cc1nc2cc(-n3c(-c4ccc(F)cc4)nc4ccccc4c3=O)ccc2n1Cc1ccccc1 | -24.9% (active)
37 | O=[N+]([O-])c1ccc2c(c1)Cc1cc(I)ccc1-2 | 85%

Reference: PubChem BioAssay (NCI)
